Measurements taken from PubChem BioAssay AID1159580 (chemical genetic matrix, 2015).
Hit rate of the full screen: of about 5,500 compounds, about 2,000 (36%) were called active. Another 18% or so got no clear call; they are omitted. Rule as the data show it: active = normalized growth mostly below about 0.91 (no sharp cut-off); inconclusive = no clear call, values can overlap the other calls; inactive = mostly above about 0.92. This is one part of the list.

Experiment: chemical genetic growth profiling, strain panel (AID 1159580);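 also: tested at 20 µM; growth read once vehicle control cultures reached saturation at 30 °C; 1 = growth at the plate median or of vehicle wells; lower values mean less growth of the strain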
Conditions: growth OD

Measured: normalized growth

NC[C@H]1O[C@H](O[C@H]2[C@H](O)[C@@H](O[C@H]3O[C@H](CO)[C@@H](O)[C@H](N)[C@H]3O)[C@H](N)C[C@@H]2N)[C@H](N)C[C@@H]1O
inactive: S. cerevisiae deletion strains, locus YJR075W, strain HOC1, hits give low values 1.01 | S. cerevisiae deletion strains, locus YKL009W, strain mrt4, hits give low values 1.02 | S. cerevisiae deletion strains, locus YKL068W, hits give low values 0.998 | S. cerevisiae deletion strains, locus YKL085W, strain MDH1 (second series), hits give low values 1 | S. cerevisiae deletion strains, locus YKL085W, strain MDH1, hits give low values 1 | S. cerevisiae deletion strains, locus YKL160W, strain elf1, hits give low values 0.959 | S. cerevisiae deletion strains, locus YKL190W, strain CNB1, hits give low values 0.994 | S. cerevisiae deletion strains, locus YKR001C, strain vps1, hits give low values 0.968 | S. cerevisiae deletion strains, locus YKR026C, strain gcn3, hits give low values 1.02 | S. cerevisiae deletion strains, locus YKR091W, strain srl3, hits give low values 1.01 | S. cerevisiae deletion strains, locus YLL001W, strain dnm1, hits give low values 0.987 | S. cerevisiae deletion strains, locus YLL026W, hits give low values 1.01 | S. cerevisiae deletion strains, locus YLL041C, strain sdh2, hits give low values 1.01 | S. cerevisiae deletion strains, locus YLR027C, strain aat2, hits give low values 1 | S. cerevisiae deletion strains, locus YLR039C, strain RIC1, hits give low values 1.01 | S. cerevisiae deletion strains, locus YLR058C, strain SHM2, hits give low values 0.994 | S. cerevisiae deletion strains, locus YLR102C, strain apc9, hits give low values 1.01 | S. cerevisiae deletion strains, locus YLR113W, strain HOG1, hits give low values 0.978 | S. cerevisiae deletion strains, locus YLR221C, strain rsa3, hits give low values 0.998 | S. cerevisiae deletion strains, locus YLR258W, strain gsy2, hits give low values 1.01 | S. cerevisiae deletion strains, locus YLR262C, strain YPT6 (second series), hits give low values 0.973 | S. cerevisiae deletion strains, locus YLR262C, strain YPT6, hits give low values 1.05 | S. cerevisiae deletion strains, locus YLR268W, strain sec22, hits give low values 1.04 | S. cerevisiae deletion strains, locus YLR320W, strain mms22, hits give low values 1 | S. cerevisiae deletion strains, locus YLR330W, strain CHS5, hits give low values 1.01 | S. cerevisiae deletion strains, locus YLR342W, strain FKS1 (second series), hits give low values 1.02 | S. cerevisiae deletion strains, locus YLR342W, strain FKS1, hits give low values 1.01 | S. cerevisiae deletion strains, locus YLR357W, strain rsc2, hits give low values 0.991 | S. cerevisiae deletion strains, locus YLR370C, strain arc18, hits give low values 1.03 | S. cerevisiae deletion strains, locus YLR371W, strain rom2, hits give low values 1.02 | S. cerevisiae deletion strains, locus YLR384C, strain iki3, hits give low values 1.02 | S. cerevisiae deletion strains, locus YLR418C, strain cdc73, hits give low values 0.986 | S. cerevisiae deletion strains, locus YML016C, strain PPZ1, hits give low values 0.996 | S. cerevisiae deletion strains, locus YML032C, strain rad52, hits give low values 1.02 | S. cerevisiae deletion strains, locus YML120C, strain ndi1, hits give low values 1.01 | S. cerevisiae deletion strains, locus YML124C, strain tub3, hits give low values 1.01 | S. cerevisiae deletion strains, locus YMR058W, strain fet3, hits give low values 1 | S. cerevisiae deletion strains, locus YMR078C, strain ctf18, hits give low values 1.01 | S. cerevisiae deletion strains, locus YMR125W, strain sto1, hits give low values 1.01 | S. cerevisiae deletion strains, locus YMR129W, hits give low values 1.01 | S. cerevisiae deletion strains, locus YMR205C, strain PFK2, hits give low values 0.965 | S. cerevisiae deletion strains, locus YMR223W, strain ubp8, hits give low values 0.988 | S. cerevisiae deletion strains, locus YMR231W, strain pep5, hits give low values 0.996 | S. cerevisiae deletion strains, locus YMR307W, strain GAS1, hits give low values 1.01 | S. cerevisiae deletion strains, locus YNL067W, strain RPL9B, hits give low values 0.99 | S. cerevisiae deletion strains, locus YNL071W, strain lat1, hits give low values 1.01 | S. cerevisiae deletion strains, locus YNL128W, strain TEP1, hits give low values 0.995 | S. cerevisiae deletion strains, locus YNL153C, strain GIM3, hits give low values 0.994 | S. cerevisiae deletion strains, locus YNL183C, strain NPR1, hits give low values 0.933 | S. cerevisiae deletion strains, locus YNL209W, strain ssb2, hits give low values 1.01 | S. cerevisiae deletion strains, locus YNL233W, strain BNI4, hits give low values 1.01 | S. cerevisiae deletion strains, locus YNL248C, strain rpa49, hits give low values 0.956 | S. cerevisiae deletion strains, locus YNL250W, strain rad50, hits give low values 1.01 | S. cerevisiae deletion strains, locus YNL271C, strain bni1, hits give low values 1 | S. cerevisiae deletion strains, locus YNL298W, strain CLA4, hits give low values 0.998 | S. cerevisiae deletion strains, locus YNL307C, strain MCK1, hits give low values 1.01 | S. cerevisiae deletion strains, locus YNL322C, strain KRE1 (second series), hits give low values 1 | S. cerevisiae deletion strains, locus YNL322C, strain KRE1, hits give low values 1.01 | S. cerevisiae deletion strains, locus YNR049C, strain mso1, hits give low values 1.02 | S. cerevisiae deletion strains, locus YNR052C, strain pop2, hits give low values 1.01 | S. cerevisiae deletion strains, locus YOL006C, strain TOP1, hits give low values 1.02 | S. cerevisiae deletion strains, locus YOL012C, strain htz1 1.38 | S. cerevisiae deletion strains, locus YOL147C, strain pex11, hits give low values 1.01 | S. cerevisiae deletion strains, locus YOR001W, strain rrp6, hits give low values 1.05 | S. cerevisiae deletion strains, locus YOR061W, strain CKA2, hits give low values 1.01 | S. cerevisiae deletion strains, locus YOR069W, strain VPS5, hits give low values 1.01 | S. cerevisiae deletion strains, locus YOR070C, strain gyp1, hits give low values 1.02 | S. cerevisiae deletion strains, locus YOR080W, strain dia2, hits give low values 1.01 | S. cerevisiae deletion strains, locus YOR083W, strain WHI5, hits give low values 0.959 | S. cerevisiae deletion strains, locus YOR106W, strain vam3, hits give low values 0.964 | S. cerevisiae deletion strains, locus YOR136W, strain idh2, hits give low values 0.993 | S. cerevisiae deletion strains, locus YOR144C, strain elg1, hits give low values 1.01 | S. cerevisiae deletion strains, locus YOR184W, strain ser1, hits give low values 0.99 | S. cerevisiae deletion strains, locus YOR231W, strain MKK1, hits give low values 0.971 | S. cerevisiae deletion strains, locus YOR265W, strain rbl2, hits give low values 1.03 | S. cerevisiae deletion strains, locus YOR270C, strain vph1, hits give low values 0.943 | S. cerevisiae deletion strains, locus YOR290C, strain snf2, hits give low values 0.987 | S. cerevisiae deletion strains, locus YOR316C, strain cot1, hits give low values 1.01 | S. cerevisiae deletion strains, locus YPL051W, strain arl3, hits give low values 0.988 | S. cerevisiae deletion strains, locus YPL055C, strain LGE1, hits give low values 0.974 | S. cerevisiae deletion strains, locus YPL078C, strain atp4, hits give low values 0.959 | S. cerevisiae deletion strains, locus YPL106C, strain sse1, hits give low values 1.03 | S. cerevisiae deletion strains, locus YPL240C, strain hsp82, hits give low values 1.02 | S. cerevisiae deletion strains, locus YPL256C, strain CLN2, hits give low values 0.968 | S. cerevisiae deletion strains, locus YPR119W, strain clb2, hits give low values 1.01 | S. cerevisiae deletion strains, locus YPR141C, strain kar3, hits give low values 1.01 | S. cerevisiae deletion strains, locus YPR163C, strain tif3, hits give low values 1.02 | S. cerevisiae deletion strains, locus YPR167C, strain met16, hits give low values 1.01 | S. cerevisiae deletion strains, strain wtn01, hits give low values 1.01 | S. cerevisiae strains, strain wild type, hits give low values 0.998
